The values that follow come from PubChem BioAssay (NCATS).

The test system of one assay is W2. The assay is described as follows: qHTS profiling for inhibitors of Plasmodium falciparum proliferation (AID 504749). Further: nearly all actives have a fitted effect of over 60% in size. Further: potency means the concentration at half of the fitted maximal effect. Particulars: P. falciparum in erythrocytes, SYBR Green DNA, 72 h; series mostly up to 28.7 µM. In outline: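 P. falciparum-infected erythrocytes (0.3% parasitemia, 2.5% hematocrit final) were exposed to compounds for 72 h at 37 C in 5% CO2, then lysed with SYBR Green buffer overnight at room temperature; parasite DNA fluorescence was normalized to artemisinin and DMSO controls.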
Background: Quantitative high-throughput screening tests each substance at several concentrations.

A further assay concerns CRL-7250. The assay is described as follows: Cytotoxic Profiling of Annotated Libraries Using Quantitative High-Throughput Screening (AID 1296008). Further: nearly all actives have a fitted effect of over 60% in size. Further: potency means the concentration at half of the fitted maximal effect. On max response: on the % scale 0 is the no-effect control and ±100 the full control effect. Particulars: Five cell lines viability, CellTiter-Glo ATP luminescence, 48-72 h; max response: stronger effect = lower value. In outline:
(§1)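 Compounds were pin-transferred onto cells and incubated 48 or 72 hr at 37 degree Celsius, 95% humidity. CellTiter-Glo was added, plates sat 10 min at room temperature, then ATP-coupled luminescence was imaged as the viability read-out.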

The subject of a further assay is HEK293. The assay is described as above. Particulars: Five cell lines viability, CellTiter-Glo ATP luminescence, 48-72 h; max response: stronger effect = lower value. The method, boiled down: as §1
For orientation: Cellular ATP, detected with luciferase, serves as a proxy for viable cell number.

Another assay relates to KB-3-1. The description is as above. As to conditions: Five cell lines viability, CellTiter-Glo ATP luminescence, 48-72 h; max response: stronger effect = lower value. The method, boiled down:
as §1

In the next assay the test system is NIH3T3. The assay is described as above. As to conditions: Five cell lines viability, CellTiter-Glo ATP luminescence, 48-72 h; max response: stronger effect = lower value. In outline:
as §1

Another assay concerns MCC-13. Briefly: qHTS assay to identify novel small-molecules to repurpose for Merkel cell carcinoma treatment (AID 1296009). Further: nearly all actives have a fitted effect of over 60% in size. Further: potency means the concentration at half of the fitted maximal effect. On activity change, negative = cytotoxicity: on the % scale 0 is the no-effect control and ±100 the full control effect. As to conditions: MCC and control cell lines, CellTiter-Glo viability, 72 h; series mostly up to 46 µM. In outline:
(§2)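 Cells exposed to NPC (8-point) and MIPE (11-point) compound dilutions for 72 hr at 37 degree celsius; viability read by CellTiter-Glo luminescence, normalized to no-cell and DMSO in-plate controls.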

For another assay, the system named is MCC-26. The description is as above. As to conditions: MCC and control cell lines, CellTiter-Glo viability, 72 h; series mostly up to 46 µM. In outline:
as §2

The next assay deals with MKL-1. The assay is described as above. As to conditions: MCC and control cell lines, CellTiter-Glo viability, 72 h; series mostly up to 46 µM. The method, boiled down: as §2
The next assay has as its system MKL-2. Described as above. As to conditions: MCC and control cell lines, CellTiter-Glo viability, 72 h; series mostly up to 46 µM. In outline:
as §2

The next assay has as its system UISO. The assay is described as above. As to conditions: MCC and control cell lines, CellTiter-Glo viability, 72 h; series mostly up to 46 µM. The method, boiled down:
as §2

The subject of another assay is WaGa. The assay is described as above. Particulars: MCC and control cell lines, CellTiter-Glo viability, 72 h; series mostly up to 46 µM. In outline: as §2
Another assay has as its system C33A. Briefly: Primary qHTS to identify gynecologic anti-cancer compounds using libraries of approved drugs and bioactive compounds (AID 1345084). Further: on the % scale 0 is the no-effect control and ±100 the full control effect; nearly all actives have a fitted effect of over 55% in size. Particulars: Gynecologic cancer cell panel viability, ATPlite luminescence, 48 h; series mostly up to 57.5 µM. The method, boiled down:
(§3)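 ATP-based viability (ATPlite), 1,000 cells/well, 16 h pre-incubation, 48 h compound at 37 C, 5% CO2, 15 min RT before read.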

Another assay deals with CAOV3. The assay is described as above. Particulars: Gynecologic cancer cell panel viability, ATPlite luminescence, 48 h; series mostly up to 57.5 µM. In outline:
as §3

Another assay has as its system CASKI. The description is as above. Particulars: Gynecologic cancer cell panel viability, ATPlite luminescence, 48 h; series mostly up to 57.5 µM. In outline:
as §3

For the next assay, the system named is Es-2. The description is as above. Particulars: Gynecologic cancer cell panel viability, ATPlite luminescence, 48 h; series mostly up to 57.5 µM. The method, boiled down: as §3
Another assay relates to HeLa. Described as above. As to conditions: Gynecologic cancer cell panel viability, ATPlite luminescence, 48 h; series mostly up to 57.5 µM. In outline: as §3
The next assay deals with HEK293T. The assay is described as follows: qHTS assay to identify novel small-molecules to repurpose for Merkel cell carcinoma treatment (AID 1296009). Further: nearly all actives have a fitted effect of over 60% in size. Further: potency means the concentration at half of the fitted maximal effect. On activity change, negative = cytotoxicity: on the % scale 0 is the no-effect control and ±100 the full control effect. Particulars: MCC and control cell lines, CellTiter-Glo viability, 72 h; at 44.8 µM (top of the series) unless noted. In outline: as §2
A further assay deals with HaCat. Briefly: Cytotoxic Profiling of Annotated Libraries Using Quantitative High-Throughput Screening (AID 1296008). Further: nearly all actives have a fitted effect of over 60% in size. Further: potency means the concentration at half of the fitted maximal effect. On max response: on the % scale 0 is the no-effect control and ±100 the full control effect. As to conditions: Five cell lines viability, CellTiter-Glo ATP luminescence, 48-72 h; max response: stronger effect = lower value. In outline: as §1

Molecules are shown by their SMILES. Inconclusive results are not listed. Values without a mark were called inactive. The source made the active and inactive calls. The call rests on the fitted dose curve; in most records, active means well fitted curve in the direction sought with a large enough effect; inconclusive means small, poorly fitted or top-dose-only effect, or another doubt; inactive means no such curve, though single readings can be large; an effect the other way counts as inactive or inconclusive.

For `Nc1ccc(S(=O)(=O)NCc2ccccc2)cc1`, the Potency result with W2, in the assay on MCC-13, in the assay with MCC-26, in the assay on MKL-1, with MKL-2 and in the assay with UISO was “inactive” each time. Besides, the Potency result with WaGa, with C33A, in the assay with CAOV3, in the assay with CASKI, in the assay on Es-2 and in the assay with HeLa was “inactive” throughout. In addition, the max response is -13.3% in the assay on CRL-7250, 3.66% with HEK293, -2.49% in the assay on KB-3-1 and -0.659% in the assay with NIH3T3.
On to `O=C1C(O)=C(O)C(=O)C(O)=C1O`, for which the max response is -21.8% with CRL-7250, -3.2% with KB-3-1 and -17.6% in the assay with NIH3T3. Also, the compound was classed as inactive in the assay on HEK293 and with HEK293T. For the same compound, the Potency result in the assay on MCC-13, with MCC-26, in the assay on MKL-1, in the assay on MKL-2, with UISO and with WaGa was “inactive” throughout. For the same compound, the Potency entry in the assay with C33A, in the assay on CAOV3, with CASKI and in the assay on Es-2 was “inactive” throughout.
On to `CCOC(=O)c1c(N)sc2c1CCN(Cc1ccccc1)C2`, for which the Potency in the assay on W2 is 4.78 µM (active); in the assay on CRL-7250, 18.8 µM (active); in the assay on HEK293, 11.9 µM (active); in the assay with MKL-2, 3.76 µM (active); with WaGa, 21.1 µM (active). For the same compound, the max response in the assay with KB-3-1 was -15.4%. For the same compound, the Potency result in the assay with MCC-13, with Es-2 and in the assay on HeLa was “inactive” throughout.
As for `CCN[C@@H]1C[C@H](N)[C@@H](OC2OC(CN)=CCC2N)[C@H](O)[C@H]1O[C@H]1OC[C@](C)(O)[C@H](NC)[C@H]1O` (some centres undefined), the max response in the assay on CRL-7250 was 0.244%; in the assay on KB-3-1 it was 17.1%; in the assay on NIH3T3, -0.0944%. Also, the compound was called inactive in the assay with HEK293. The outcome in the assay on HEK293T was “inactive [at 0.588 µM]”. Further, the activity change, negative = cytotoxicity is 16.3% [at 0.597 µM] in the assay on MCC-13; 2.75% [at 0.597 µM] in the assay with MCC-26; 9.5% [at 0.597 µM] in the assay on MKL-1; 2.5% [at 0.597 µM] with MKL-2; 19.1% [at 0.597 µM] in the assay on UISO; 13.3% [at 0.597 µM] in the assay on WaGa. Besides, the activity change, negative = cytotoxicity in the assay with C33A is 4.69% [at 0.462 µM]; with CAOV3, 0% [at 0.462 µM]; in the assay with CASKI it was -0.808% [at 0.462 µM]; with Es-2 it was 9.29% [at 0.462 µM]; in the assay with HeLa, 15.4% [at 0.462 µM].
As to `COc1ccc(C(=O)c2ccccc2)c(O)c1`, the Potency with W2 is 13.5 µM (active). Besides, the max response is -4.19% with CRL-7250, -18.9% in the assay with KB-3-1 and 2.73% in the assay with NIH3T3. The outcome with HEK293 and with HEK293T was inactive. In addition, the Potency result with MCC-13, in the assay on MCC-26, with MKL-1, in the assay with MKL-2, with UISO and in the assay on WaGa was “inactive” throughout. Further, the Potency entry in the assay on C33A, in the assay on CASKI, with Es-2 and in the assay with HeLa was “inactive” each time.
As to `CC(C)Nc1cccnc1N1CCN(C(=O)c2cc3cc(NS(C)(=O)=O)ccc3[nH]2)CC1`, the Potency in the assay on W2 was 9.53 µM (active). Also, the call in the assay on CRL-7250 was inactive. The values for the max response in the assay on HEK293, in the assay with HaCat and with NIH3T3 were -14.8%, 0.0011% and -1.79%, respectively. Moreover, the Potency entry in the assay on MCC-13, in the assay on MKL-1, with MKL-2, in the assay on UISO, in the assay on WaGa and with C33A was “inactive” each time. Further, the Potency result in the assay on CAOV3, in the assay on CASKI, with Es-2 and in the assay on HeLa was “inactive” each time.
Take `OC[C@H]1O[C@@H]2O[C@H]3[C@H](O)[C@@H](O)[C@@H](O[C@H]4[C@H](O)[C@@H](O)[C@@H](O[C@H]5[C@H](O)[C@@H](O)[C@@H](O[C@H]6[C@H](O)[C@@H](O)[C@@H](O[C@H]7[C@H](O)[C@@H](O)[C@@H](O[C@H]8[C@H](O)[C@@H](O)[C@@H](O[C@H]1[C@H](O)[C@H]2O)O[C@@H]8CO)O[C@@H]7CO)O[C@@H]6CO)O[C@@H]5CO)O[C@@H]4CO)O[C@@H]3CO`: the Potency entry with W2, in the assay with MCC-13, in the assay with MCC-26, in the assay on MKL-1, with MKL-2 and in the assay on UISO was “inactive” each time. Further, the Potency result in the assay on WaGa, in the assay on C33A, with CAOV3, in the assay with CASKI, in the assay with Es-2 and in the assay with HeLa was “inactive” each time. For the same compound, the outcome in the assay on CRL-7250, in the assay on HEK293 and in the assay with HEK293T was inactive. Besides, the max response was 3.96% in the assay on KB-3-1 and -2.76% in the assay on NIH3T3.
